The values below come from PubChem BioAssay.

Experiment [1] is described as follows: compound effects on lung adenocarcinoma cell viability – A549, calcein-AM fluorescence, 48 h, basal, profiling panel (AID 1162). The settings on record: higher = more signal.
A short description of experiment [2]: compound effects on differentiated 3T3-L1 adipocyte viability – cell-based, 3T3-L1 adipocytes, calcein-AM fluorescence, 48 h, basal, profiling panel (AID 1163). The following applies: 3T3-L1 adipocytes viability, higher = more signal.
Experiment [3] can be described thus: compound effects on hepatocellular carcinoma cell viability – HepG2, calcein-AM fluorescence, 48 h, basal, profiling panel (AID 1164). The settings on record: higher = more signal.
Experiment [4] can be described thus: compound effects on multiple myeloma cell viability – MM1S, calcein-AM fluorescence, 48 h, basal, profiling panel (AID 1165).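 Further: viability of MM1S multiple myeloma cells under basal unstimulated conditions.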 The settings on record: higher = more signal.
Experiment [5] can be described thus: calcein-AM signal in unstimulated myeloma cells – cell-based, calcein-AM fluorescence, 48 h, PK04 Diversity Set, profiling panel (AID 1166).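 Further: cells grown under basal conditions without added stimulus.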 The settings on record: RPMI8226 myeloma viability, higher = more signal.
A short description of experiment [6]: JC-1 mitochondrial signal, unstimulated HepG2 cells – cell-based, JC-1 fluorescence, 24 h, 100 nL compound, profiling panel (AID 1167). The settings on record: HepG2 mitochondrial potential, higher = more signal.
Experiment [7] in a line: JC-1 mitochondrial signal, unstimulated adipocytes – cell-based, JC-1 fluorescence, 3T3-L1 adipocytes, 24 h, 100 nL compound, profiling panel (AID 1168). The settings on record: JC-1 mitochondrial fluorescence, higher = more signal, called active from +8 up or from −8 down.
Experiment [8] is described as follows: JC-1 mitochondrial signal, unstimulated myeloma cells – cell-based, JC-1 fluorescence, RPMI8226, 24 h, 100 nL compound, profiling panel (AID 1169). The settings on record: JC-1 mitochondrial potential fluorescence, higher = more signal.
Experiment [9] can be described thus: JC-1 mitochondrial signal, unstimulated MM1S myeloma – cell-based, JC-1 fluorescence, 24 h, 100 nL compound, profiling panel (AID 1170). The following applies: MM1S mitochondrial potential, higher = more signal.
A short description of experiment [10]: resazurin metabolic signal in A549 cells – cell-based, resazurin fluorescence, 24 h, PK04 Diversity Set, profiling panel (AID 1171). The settings on record: A549 viability, higher = more signal, called active from +8 up or from −8 down. For orientation: Alamar Blue is a resazurin reagent that responds to reducing activity.

The source made the active and inactive calls.
Further: test concentration not given here.

`CO[C@H]1COC(=O)CCC[C@H](C)[C@@H](OC)COC(=O)CC=C[C@@H]1C`: the z-score in [1] was 0.0792; in experiment [2] it was 0.751; in experiment [3] it was 0.205; in [4], 0.105; in experiment [5], 0.471; in experiment [6] it was -0.503. The z-score in experiment [7] was -0.713 (inactive); in experiment [8], -0.483; in [9], -0.866; in [10] it was 0.0382 (inactive).
As for `COC(=O)[C@@H]1CC[C@H](C)[C@@H](c2ccc(Br)cc2)N1C(=O)C(F)(F)F`, the z-score in experiment [1] is -0.0701; in experiment [2], -0.0882; in experiment [3] it was -0.434; in [4] it was -1.24; in experiment [5], 0.468; in [6] it was 0.399. Further, the z-score in [7] is 0.0984 (inactive); in [8], 0.508; in experiment [9], 0.554; in experiment [10], 0.839 (inactive).
Turning to `CC(C)(C)N1C(=O)[C@H]2[C@H]3[C@H](O)[C@H](O)CC(=NNC(=O)OCc4ccccc4)[C@H]3CC[C@H]2C1=O`, the z-score in experiment [1] was -1.13; in [2], 1.11; in experiment [3], -0.516; in experiment [4], -0.269; in [5], -0.934; in [6], -0.639. Further, the z-score is -1.49 (inactive) in experiment [7], -0.411 in experiment [8], -0.823 in experiment [9] and 0.321 (inactive) in experiment [10].
As for `CO[C@H]1COC(=O)[C@H](CCSC)NC(=O)CC=C[C@@H](C)[C@H](OC)COC(=O)[C@@H](OCc2ccccc2)C=C[C@@H]1C`, the z-score in experiment [1] was -0.843; in experiment [2], -0.161; in [3] it was -1.1; in experiment [4], -0.0051; in experiment [5], 0.241; in experiment [6] it was 0.247. Also, the z-score in [7] was -1.75 (inactive); in experiment [8], 0.759; in experiment [9], -0.491; in experiment [10], 0.886 (inactive).
`COc1ccc(COC(=O)NN=C2C[C@@H](O)[C@@H](O)[C@@H]3[C@@H]4C(=O)N(Cc5ccc6c(c5)OCO6)C(=O)[C@@H]4CC[C@H]23)cc1`: the z-score in [1] is -0.0897; in experiment [2] it was -0.243; in experiment [3], 0.53; in experiment [4], 0.311; in experiment [5] it was -0.0157; in experiment [6], 0.301. The z-score in [7] is -0.339 (inactive); in [8], 0.0307; in experiment [9], -0.825; in experiment [10], -0.0129 (inactive).
For `CO[C@@H]1COC(=O)[C@H](CCSC)NC(=O)CC=C[C@@H](C)COC(=O)[C@@H]2CCCN2C(=O)CC=C[C@H]1C`, the z-score in [1] is -0.25; in [2] it was -0.094; in experiment [3], 0.182; in experiment [4], 0.105; in experiment [5], 0.339; in [6], 0.754. For the same compound, the z-score is 0.579 (inactive) in [7], -0.79 in [8], 0.326 in [9] and 0.285 (inactive) in experiment [10].
As to `COc1ccc(OC[C@@H]2CC3[C@@H](c4ccc(Br)cc4)[C@H](C)CC[C@H]3C(=O)O2)cc1` (stereo not given in full), the z-score in experiment [1] is 0.228; in experiment [2], 0.0081; in experiment [3], 0.139; in experiment [4], 0.332; in experiment [5], -0.204; in experiment [6], -0.96. The z-score in [7] was 0.533 (inactive); in experiment [8], 0.196; in [9], 0.0404; in [10], 0.582 (inactive).
Regarding `C[C@H]1CC[C@H]2C(=O)N[C@H](Cc3ccccc3)C(=O)N2[C@@H]1c1ccccc1`, the z-score in experiment [1] is -0.103; in experiment [2], 0.283; in experiment [3], 0.194; in experiment [4] it was -0.643; in experiment [5], 0.0185; in experiment [6] it was 0.399. In addition, the z-score in experiment [7] was -0.556 (inactive); in [8] it was 0.471; in experiment [9] it was 1.28; in experiment [10], -0.232 (inactive).
As to `COc1cccc([C@H]2Oc3ccc(OC)cc3C(=NOCC[C@@H]3C=C[C@H](OC(C)=O)[C@@H](COC(C)=O)O3)[C@@H]2O)c1`, the z-score in experiment [1] is -0.34; in experiment [2] it was -0.542; in experiment [3], -0.744; in experiment [4], 0.445; in experiment [5], -1.19; in experiment [6], -1.28. The z-score in experiment [7] is -1.16 (inactive); in [8], -0.209; in experiment [9] it was -1.04; in experiment [10], -0.945 (inactive).
Take `COc1ccc(OC[C@H]2CN3[C@@H](CC[C@@H](C)[C@@H]3c3ccc(Br)cc3)C(=O)O2)cc1`: the z-score in [1] was -0.0668; in experiment [2], 0.0118; in experiment [3] it was -0.227; in experiment [4], 0.829; in [5] it was -1.2; in experiment [6], -0.057. Further, the z-score in experiment [7] was -0.187 (inactive); in experiment [8], 0.979; in [9] it was 0.381; in [10] it was -0.914 (inactive).
As for `COC(=O)CC=C[C@@H](C)[C@@H](C=NOC(C)CN1CCCCc2nc(C)c(C)cc21)NS(=O)(=O)c1ccc(C)cc1` (stereo not given in full), the z-score in experiment [1] was -0.366; in experiment [2] it was 0.61; in [3], 0.0477; in experiment [4] it was 0.0238; in experiment [5] it was -0.141; in experiment [6] it was -0.246. The z-score in [7] is -0.442 (inactive); in experiment [8] it was -1.02; in [9], -0.0131; in experiment [10], -0.204 (inactive).
As to `COC(=O)CC=C[C@@H](C)[C@@H](C=NOC[C@@H](O)COCc1ccco1)NS(=O)(=O)c1ccc(C)cc1`, the z-score in experiment [1] is -0.393; in experiment [2], -0.295; in [3], 0.3; in experiment [4] it was -0.833; in experiment [5], -0.623; in experiment [6], -1.23. Besides, the z-score is 0.0134 (inactive) in experiment [7], -0.655 in [8], -0.436 in [9] and -0.44 (inactive) in [10].
As for `COCCNC(=O)OCC1CCCC2(CC(OC(=O)NCc3cccc4ccccc34)CC(CCC(=O)N[C@@H](C)C(=O)OC)O2)O1` (stereo not given in full), the z-score is 1.89 in [1]; -0.812 in [2]; 0.791 in experiment [3]; -0.215 in [4]; -0.886 in [5]; 1.64 in [6]. In addition, the z-score in [7] is -0.0355 (inactive); in experiment [8] it was -0.125; in [9], -1.16; in experiment [10], 1.67 (inactive).
Consider `CCOC(=O)CCN1C(=O)[C@H]2[C@H]3[C@H](O)[C@H](O)CC(=NO[C@@H]4O[C@H](CO)[C@@H](O)[C@H](O)[C@H]4O)[C@@H]3CC[C@H]2C1=O`, for which the z-score in experiment [1] was 0.816; in [2] it was -0.0641; in [3], 1.19; in [4], -0.269; in experiment [5], 0.238; in [6], -0.0782. The z-score is -0.0421 (inactive) in [7], 0.577 in experiment [8], -1.45 in experiment [9] and -0.765 (inactive) in experiment [10].
Consider `CC(=O)OC[C@H]1O[C@H](CC=NOCC[C@@H]2C=C[C@H](OC(C)=O)[C@@H](COC(C)=O)O2)C=C[C@@H]1OC(C)=O`, for which the z-score is -0.542 in [1]; -0.282 in experiment [2]; -0.441 in experiment [3]; 0.0077 in [4]; -0.786 in experiment [5]; -0.314 in [6]. Further, the z-score in experiment [7] was -0.267 (inactive); in [8], 0.503; in experiment [9] it was 0.394; in experiment [10] it was 0.125 (inactive).
For the compound `CC(CCC(=O)OC[C@H]1O[C@H](C#Cc2ccccc2)C=C[C@@H]1Oc1ccc(C)cc1)=NOC(C)CN1CCCCc2nc(C)c(C)cc21` (stereo not given in full), the z-score in experiment [1] is 0.393; in experiment [2] it was -0.239; in [3] it was 0.0574; in experiment [4], -2.15; in experiment [5], -1.73; in experiment [6] it was 1.34. For the same compound, the z-score in [7] is -2.02 (inactive); in experiment [8] it was -0.325; in [9], -0.737; in experiment [10], 0.599 (inactive).
